Measurements published in PubChem BioAssay.
Inconclusive results are not listed. The source made the active and inactive calls.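 The calls were made as follows, unless noted: active = inhibition above the screen-wide mean plus 3 SD, about 51%; inactive = the rest.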

Key:
[1] = rapamycin-like changes in RPL19A-GFP expression – cell-based, S. cerevisiae, multiplex flow cytometry, primary screen (AID 1862; in the data active = percent of DMSO control GFP below about 86%;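 also: lower values mimic rapamycin by blocking the RPL19A rise seen in DMSO cells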); conditions: S. cerevisiae RPL19A-GFP strain, flow cytometry fluorescence, 3 h; at 10 µM; stronger effect = lower value
[2] = TOR pathway GLN3 branch reporter MEP2-GFP changes – S. cerevisiae, multiplex flow cytometry, primary screen (AID 1867;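 active = GFP response, as percent of the DMSO control, above the screen-wide mean plus 3 SD, about 139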;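 also: median GFP channel fluorescence of barcode-gated MEP2-GFP cells measured by flow cytometry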); conditions: S. cerevisiae MEP2-GFP strain, 3 h, at 10 µM, stronger effect = higher value, 100% means same as DMSO wells
[3] = TOR pathway RTG branch CIT2 reporter changes – S. cerevisiae, GFP fusion, multiplex flow cytometry, primary screen (AID 1870;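 active = percent response above a set limit, the screen-wide mean plus 3 SD, cut at about 130% in these data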;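 also: barcoded CIT2-GFP strain pooled with four other GFP strains with rapamycin as positive control; median GFP fluorescence per well over plate mean of DMSO wells so 100% = DMSO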); conditions: S. cerevisiae CIT2-GFP expression, 3 h, at 10 µM, stronger effect = higher value
[4] = TOR pathway LAP4-GFP level changes – S. cerevisiae, multiplex flow cytometry, primary screen (AID 1873;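 active = GFP signal, as percent of the solvent control, above the screen mean plus 3 SD, about 149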); conditions: S. cerevisiae LAP4-GFP expression, 3 h, at 10 µM, stronger effect = higher value
[5] = yeast AGP1-GFP level changes, GLN3 branch – cell-based, multiplex flow cytometry, S. cerevisiae, primary screen (AID 1887;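 active = GFP signal above the screen-wide mean plus 3 SD, that is over about 124.5% of the solvent control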;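 also: AGP1-GFP fusion strain of S. cerevisiae within a five-strain barcoded multiplex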); conditions: 3 h, at 10 µM, stronger effect = higher value
[6] = reduced mouse 2C T cell binding to pMHC/ICAM-1 vesicles – MLPCN validation set, flow cytometry, LFA-1/ICAM-1 modulator project, pilot screen (AID 2523;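 active = response below a set limit, under 55% cells CD8-positive and vesicle-bound, and CD8 cells' 90th-percentile brightness under 279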;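 as to vesicle binding response: mean PE anti-B7-1 fluorescence of CD8+ cells relative to row control; 100% = QL9-loaded vesicles with DMSO vehicle in the same plate row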); conditions: 2C mouse CD8+ T cells, at 7 µM, stronger effect = lower value; double positive events: measured here: CD8+/vesicle+ event percentage
[7] = molecular target: Integrin beta-1 (Homo sapiens) + Integrin alpha-4 (Homo sapiens) (UniProt P13612+P05556); assay: alpha4beta1 integrin LIBS antibody binding reduction – U937 cells, HUTS-21 mAb, flow cytometry, validation set, VLA-4 allosteric modulator project, pilot screen (AID 2674;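 active = inhibition above 50%, about 3 SD of the validation set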;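 also: antibody binding induced by the VLA-4 ligand LDV present at three times its Kd; 0% = LDV ligand with antibody and no compound and 100% = antibody without LDV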); conditions: HUTS-21 LIBS mAb binding, at 6.7 µM, stronger effect = higher value, binding induced by LDV ligand
Integrin beta-1 (Homo sapiens) + Integrin alpha-4 (Homo sapiens), sequence (P05556 whole entry, looked up): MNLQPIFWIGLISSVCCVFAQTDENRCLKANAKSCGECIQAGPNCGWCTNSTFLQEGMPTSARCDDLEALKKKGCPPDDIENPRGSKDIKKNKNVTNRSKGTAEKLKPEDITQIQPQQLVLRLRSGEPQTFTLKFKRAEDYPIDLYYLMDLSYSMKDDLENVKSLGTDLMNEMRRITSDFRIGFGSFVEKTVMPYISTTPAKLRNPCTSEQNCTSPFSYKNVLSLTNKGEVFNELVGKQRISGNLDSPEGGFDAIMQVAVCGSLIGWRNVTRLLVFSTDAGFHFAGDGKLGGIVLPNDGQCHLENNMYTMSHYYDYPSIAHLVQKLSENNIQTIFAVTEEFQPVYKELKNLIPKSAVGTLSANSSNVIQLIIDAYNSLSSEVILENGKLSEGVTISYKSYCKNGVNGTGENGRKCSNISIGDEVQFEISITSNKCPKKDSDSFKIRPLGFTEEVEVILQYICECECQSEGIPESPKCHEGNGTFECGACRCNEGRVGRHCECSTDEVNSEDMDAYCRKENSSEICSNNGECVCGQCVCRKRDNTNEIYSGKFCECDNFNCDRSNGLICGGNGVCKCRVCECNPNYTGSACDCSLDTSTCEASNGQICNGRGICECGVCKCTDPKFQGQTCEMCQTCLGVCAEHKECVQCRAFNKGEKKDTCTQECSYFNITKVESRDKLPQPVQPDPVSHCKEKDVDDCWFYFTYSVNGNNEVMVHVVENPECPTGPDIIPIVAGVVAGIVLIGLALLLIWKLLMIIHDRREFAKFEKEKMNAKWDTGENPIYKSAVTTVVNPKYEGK
Integrin beta-1 (Homo sapiens) + Integrin alpha-4 (Homo sapiens), sequence (P13612 whole entry, looked up): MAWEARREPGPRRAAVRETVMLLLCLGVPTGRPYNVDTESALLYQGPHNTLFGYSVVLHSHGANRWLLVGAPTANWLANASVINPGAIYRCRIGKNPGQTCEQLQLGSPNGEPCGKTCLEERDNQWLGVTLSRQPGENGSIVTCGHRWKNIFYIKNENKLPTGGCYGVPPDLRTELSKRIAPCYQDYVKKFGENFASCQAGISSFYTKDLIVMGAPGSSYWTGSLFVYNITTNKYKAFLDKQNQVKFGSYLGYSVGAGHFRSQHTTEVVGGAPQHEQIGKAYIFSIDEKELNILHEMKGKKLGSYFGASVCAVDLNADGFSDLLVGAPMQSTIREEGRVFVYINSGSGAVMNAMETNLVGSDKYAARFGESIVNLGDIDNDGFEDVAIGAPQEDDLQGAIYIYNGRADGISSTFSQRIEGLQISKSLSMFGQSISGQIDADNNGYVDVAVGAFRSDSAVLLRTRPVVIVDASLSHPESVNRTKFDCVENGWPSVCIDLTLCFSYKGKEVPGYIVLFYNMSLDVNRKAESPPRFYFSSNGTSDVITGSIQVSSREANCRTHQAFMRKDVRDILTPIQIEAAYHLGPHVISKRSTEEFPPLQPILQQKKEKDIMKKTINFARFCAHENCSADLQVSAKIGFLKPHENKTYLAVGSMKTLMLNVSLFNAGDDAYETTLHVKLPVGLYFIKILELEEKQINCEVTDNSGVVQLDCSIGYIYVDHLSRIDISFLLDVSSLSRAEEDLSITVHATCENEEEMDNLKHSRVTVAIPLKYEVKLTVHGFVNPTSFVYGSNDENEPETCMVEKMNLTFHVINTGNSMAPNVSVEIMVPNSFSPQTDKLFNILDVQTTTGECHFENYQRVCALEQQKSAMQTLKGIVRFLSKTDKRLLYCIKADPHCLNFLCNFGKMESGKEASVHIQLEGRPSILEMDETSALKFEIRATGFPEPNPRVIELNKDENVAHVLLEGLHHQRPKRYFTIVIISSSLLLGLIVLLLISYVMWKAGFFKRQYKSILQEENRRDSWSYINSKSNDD

[8] = calorie-restriction mimetic ROS inhibitors, yeast – validation compound set, pilot screen (AID 2706;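 active = superoxide response below 65% of plate, a cut near 3 SD across the whole screen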;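 also: yeast exposed to compound for one week at 30 degrees C before staining; 100% = mean of all compound wells on the same plate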); conditions: S. cerevisiae aging, superoxide DHE fluorescence; at 10 µM; stronger effect = lower value
[9] = molecular target: Beta-adrenergic receptor kinase 1 (Homo sapiens) (UniProt P25098); assay: GRK2 binders displacing RNA aptamer, biochemical, validation, human GRK2, bead flow cytometry (AID 488806;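 active = aptamer binding inhibition above 30%, about 3 SD of noise from non-fluorescent compounds; inactive = inhibition at or below 30%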); conditions: bead-bound GRK2, FAM-aptamer displacement, at 10 µM, stronger effect = higher value
Beta-adrenergic receptor kinase 1 (Homo sapiens), sequence (P25098 whole entry, looked up): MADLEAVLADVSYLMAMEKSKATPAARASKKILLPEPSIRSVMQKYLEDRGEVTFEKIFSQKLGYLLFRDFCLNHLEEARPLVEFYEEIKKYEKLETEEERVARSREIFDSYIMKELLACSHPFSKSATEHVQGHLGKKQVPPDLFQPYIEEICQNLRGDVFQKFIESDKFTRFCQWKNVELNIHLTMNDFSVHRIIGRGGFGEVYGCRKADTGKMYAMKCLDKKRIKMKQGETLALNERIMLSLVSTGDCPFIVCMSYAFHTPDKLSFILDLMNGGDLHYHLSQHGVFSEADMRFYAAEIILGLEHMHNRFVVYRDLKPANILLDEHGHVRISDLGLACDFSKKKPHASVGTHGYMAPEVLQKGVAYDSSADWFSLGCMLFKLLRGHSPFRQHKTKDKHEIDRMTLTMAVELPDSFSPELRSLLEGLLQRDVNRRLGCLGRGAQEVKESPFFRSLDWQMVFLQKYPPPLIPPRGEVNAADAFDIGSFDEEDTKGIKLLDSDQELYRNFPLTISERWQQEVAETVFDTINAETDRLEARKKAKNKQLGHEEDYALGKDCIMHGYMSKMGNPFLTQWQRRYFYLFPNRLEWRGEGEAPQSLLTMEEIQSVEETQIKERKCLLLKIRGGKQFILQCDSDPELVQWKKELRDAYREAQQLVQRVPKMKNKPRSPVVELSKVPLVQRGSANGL

[10] = molecular target: Beta-2 adrenergic receptor (Homo sapiens) (UniProt P07550); assay: agonist-induced loss of surface beta2AR – cell-based, FAP fluorogen, flow cytometry, validation set, pilot screen (AID 504459;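 active = percent response above 42, roughly 3 SD of non-fluorescent test compounds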;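 also: agonist-driven loss of surface beta2AR via internalization measured by FAP dye flow cytometry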); conditions: Am2.2-beta2AR cells, at 10 µM, stronger effect = higher value
Beta-2 adrenergic receptor (Homo sapiens), sequence (P07550 whole entry, looked up): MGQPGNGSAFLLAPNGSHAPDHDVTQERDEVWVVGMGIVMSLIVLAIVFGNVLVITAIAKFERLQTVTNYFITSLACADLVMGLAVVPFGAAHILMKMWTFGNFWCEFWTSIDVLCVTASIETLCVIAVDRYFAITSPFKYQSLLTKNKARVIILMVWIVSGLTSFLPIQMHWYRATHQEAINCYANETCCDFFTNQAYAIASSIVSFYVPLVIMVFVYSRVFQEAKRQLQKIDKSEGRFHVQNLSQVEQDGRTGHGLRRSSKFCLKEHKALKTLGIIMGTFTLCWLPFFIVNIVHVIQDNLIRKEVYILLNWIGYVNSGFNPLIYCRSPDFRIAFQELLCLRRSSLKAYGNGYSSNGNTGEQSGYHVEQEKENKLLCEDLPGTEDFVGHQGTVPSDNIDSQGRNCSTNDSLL

[11] = molecular target: AP-2 complex subunit beta (Homo sapiens) (UniProt P63010); assay: beta-arrestin/AP2 interaction blockers – biochemical, validation set, GST-AP2 beads, flow cytometry, pilot screen (AID 504541;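 active = inhibition above 54%, about 3 SD of non-fluorescent compounds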;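 also: AP2 carries R879A mutation and is captured from E. coli lysate; bead-bound FITC arrestin peptide fluorescence measuring arrestin peptide binding to AP2; 0% = DMSO wells and 100% = excess unlabeled arrestin peptide control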); conditions: FITC arrestin peptide, at 10 µM, stronger effect = higher value, AP2 beta2 appendage fragment, R879A mutant
AP-2 complex subunit beta (Homo sapiens), sequence (P63010 whole entry, looked up, the tested form may be a part, one chain of several): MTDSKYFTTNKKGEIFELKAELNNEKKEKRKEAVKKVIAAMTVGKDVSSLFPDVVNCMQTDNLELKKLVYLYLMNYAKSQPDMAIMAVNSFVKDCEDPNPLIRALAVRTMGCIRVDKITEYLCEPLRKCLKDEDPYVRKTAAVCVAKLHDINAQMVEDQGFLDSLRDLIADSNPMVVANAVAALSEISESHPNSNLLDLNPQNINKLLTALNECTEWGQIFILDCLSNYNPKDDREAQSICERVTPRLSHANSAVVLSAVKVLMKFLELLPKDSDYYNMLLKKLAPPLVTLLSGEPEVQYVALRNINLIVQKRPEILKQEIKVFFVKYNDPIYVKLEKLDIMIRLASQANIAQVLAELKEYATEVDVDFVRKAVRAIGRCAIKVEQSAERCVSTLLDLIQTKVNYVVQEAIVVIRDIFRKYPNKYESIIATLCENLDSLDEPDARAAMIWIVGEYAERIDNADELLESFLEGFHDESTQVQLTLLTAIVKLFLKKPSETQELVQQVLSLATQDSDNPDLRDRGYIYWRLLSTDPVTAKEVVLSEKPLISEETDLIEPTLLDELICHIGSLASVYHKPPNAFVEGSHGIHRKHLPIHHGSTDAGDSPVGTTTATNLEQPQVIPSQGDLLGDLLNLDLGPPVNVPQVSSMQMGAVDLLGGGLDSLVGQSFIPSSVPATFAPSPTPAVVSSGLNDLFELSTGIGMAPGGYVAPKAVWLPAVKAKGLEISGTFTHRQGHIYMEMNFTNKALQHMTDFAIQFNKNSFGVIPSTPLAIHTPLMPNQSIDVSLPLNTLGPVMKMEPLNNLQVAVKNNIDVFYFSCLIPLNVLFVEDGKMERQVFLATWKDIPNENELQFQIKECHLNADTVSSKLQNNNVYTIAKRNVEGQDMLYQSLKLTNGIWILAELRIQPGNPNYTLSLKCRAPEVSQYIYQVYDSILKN

[12] = cytosolic pH regulators acting via V-ATPase – S. cerevisiae, pHLuorin, HTS validation (AID 504600; in the data active = response above about 15%;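 also: plate controls were DMSO for no effect and reference compound for full effect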); conditions: V-ATPase proton transport, at 10 µM, stronger effect = higher value
[13] = test system: anti-desmoglein-3 scFv antibody binding to human DSG3; assay: blockers of pathogenic pemphigus antibody–desmoglein-3 binding – biochemical, validation compound set, bead-based, flow cytometry, pilot screen (AID 588368;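 active = binding below the plate cutoff, the plate median minus 3 SD, with a reading above zero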;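 also: signal is the median channel fluorescence of bead-bound GFP antibody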); conditions: Protein G beads, DSG3-Fc, scFv-GFP binding, at 10 µM, stronger effect = lower value
[14] = Nile Red efflux blockade in pump-expressing yeast – validation compound set, multiplex, phenotypic, pilot screen (AID 588506;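 active = efflux inhibition above 0.42, the validation set average plus 4 SD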;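 also: Nile Red retained in cells so higher fluorescence means more efflux inhibition; 0 = negative control wells and 1 = enniatin B 25 µM full block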); conditions: S. cerevisiae pump-expressing triplex, Nile Red efflux flow cytometry; at 10 µM; stronger effect = higher value; the pumps come from Candida albicans
[15] = molecular target: ATP-binding cassette sub-family B member 6 (Homo sapiens) (UniProt Q9NP58); assay: blockers of ABCB6-driven porphyrin uptake – K562-ABCB6 cells, flow cytometry, validation set, pilot screen (AID 588550); conditions: K562-ABCB6 porphyrin accumulation, 1 h, at 10 µM, stronger effect = higher value;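 also: 0% = DMSO wells and 100% = benzethonium chloride 70 µM positive control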
ATP-binding cassette sub-family B member 6 (Homo sapiens), sequence (Q9NP58 whole entry, looked up): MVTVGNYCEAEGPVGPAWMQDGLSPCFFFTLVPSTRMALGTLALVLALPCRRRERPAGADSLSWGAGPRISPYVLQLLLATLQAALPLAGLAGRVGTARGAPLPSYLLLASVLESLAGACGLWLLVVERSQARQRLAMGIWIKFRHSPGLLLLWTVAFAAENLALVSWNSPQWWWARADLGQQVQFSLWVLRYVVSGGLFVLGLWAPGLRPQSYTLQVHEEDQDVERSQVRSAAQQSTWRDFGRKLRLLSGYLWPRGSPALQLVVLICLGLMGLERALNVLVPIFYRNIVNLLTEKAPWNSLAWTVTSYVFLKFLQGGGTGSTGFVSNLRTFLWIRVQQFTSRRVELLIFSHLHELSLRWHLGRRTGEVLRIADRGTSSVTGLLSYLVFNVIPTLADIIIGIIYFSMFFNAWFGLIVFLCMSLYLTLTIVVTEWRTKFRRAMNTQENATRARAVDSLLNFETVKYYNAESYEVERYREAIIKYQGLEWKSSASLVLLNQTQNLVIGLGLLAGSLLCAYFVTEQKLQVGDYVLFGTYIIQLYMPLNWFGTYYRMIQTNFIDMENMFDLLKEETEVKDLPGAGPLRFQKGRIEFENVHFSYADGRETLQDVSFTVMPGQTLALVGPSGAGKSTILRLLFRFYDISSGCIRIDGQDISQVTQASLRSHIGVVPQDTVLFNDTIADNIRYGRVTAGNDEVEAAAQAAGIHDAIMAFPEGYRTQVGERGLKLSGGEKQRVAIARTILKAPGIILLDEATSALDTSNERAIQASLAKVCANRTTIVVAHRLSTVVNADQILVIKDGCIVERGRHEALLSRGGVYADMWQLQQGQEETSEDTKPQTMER

[16] = AML differentiation inducers, ER-HoxA9 marrow cells – cell-based, GFP/MAC1 double positive, flow cytometry, validation set, primary screen (AID 588685;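 active = differentiation response of at least 50%, scaled between solvent and reference control, from cells with both markers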;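 also: compound exposure lasts four days before antibody staining and flow analysis; 0% = DMSO wells and 100% = 5 µM fulvestrant positive control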); conditions: stronger effect = higher value, normalized: vehicle 0, fulvestrant 100

COc1ccc2c(CC(=O)NCC3CCC(C(=O)O)CC3)cc(=O)oc2c1 (stereo not given)
inactive: percent of DMSO control GFP [1] 101% | GFP response vs DMSO [2] 103% | percent response of DMSO control [3] 105% | GFP response vs DMSO [4] 101% | GFP response, % of DMSO [5] 107% | vesicle binding response [6] 116% | inhibition [7] -9.13% | superoxide response (% of plate) [8] 111% | aptamer binding inhibition [9] -2% | response [10] -4.55% | inhibition [11] -1.68% | response [12] 7.23% | binding (% of control) [13] 102% | efflux inhibition (fraction of control) [14] 0.04 | inhibition [15] -1% | differentiation response [16] 4.2%
59.6%: double positive events [6]

COc1cc(C(=O)Nc2cccc(-c3nnc(-c4ccco4)o3)c2)ccc1OC(C)=O
52.3%: double positive events [6]
active: vesicle binding response [6] 52.3% | inhibition [11] 64.4%
inactive: percent of DMSO control GFP [1] 103% | GFP response vs DMSO [2] 103% | percent response of DMSO control [3] 104% | GFP response vs DMSO [4] 109% | GFP response, % of DMSO [5] 107% | inhibition [7] 12.5% | superoxide response (% of plate) [8] 109% | aptamer binding inhibition [9] 5% | response [10] 3.82% | response [12] 2.66% | binding (% of control) [13] 106% | efflux inhibition (fraction of control) [14] 0.17 | inhibition [15] -5% | differentiation response [16] -10.9%

COc1ccc2c(=O)c(-c3cnn(-c4ccccc4)c3)c(C)oc2c1
inactive: percent of DMSO control GFP [1] 102% | GFP response vs DMSO [2] 101% | percent response of DMSO control [3] 99.6% | GFP response vs DMSO [4] 115% | GFP response, % of DMSO [5] 109% | vesicle binding response [6] 153% | inhibition [7] -2.82% | superoxide response (% of plate) [8] 91.1% | aptamer binding inhibition [9] 4% | response [10] -30.2% | inhibition [11] 7% | response [12] 1.88% | binding (% of control) [13] 103% | efflux inhibition (fraction of control) [14] -0.13 | inhibition [15] -336% | differentiation response [16] -0.06%
58.6%: double positive events [6]

C[C@]12CC[C@@H]3c4ccc(O)cc4CC[C@H]3[C@@H]1CC[C@@H]2OC(=O)CCC(=O)O
62.4%: double positive events [6]
active: efflux inhibition (fraction of control) [14] 0.46
inactive: percent of DMSO control GFP [1] 102% | GFP response vs DMSO [2] 103% | percent response of DMSO control [3] 91.3% | GFP response vs DMSO [4] 127% | GFP response, % of DMSO [5] 98.6% | vesicle binding response [6] 223% | inhibition [7] -15.8% | superoxide response (% of plate) [8] 86% | aptamer binding inhibition [9] -7% | response [10] 3.34% | inhibition [11] 50.5% | response [12] -4.55% | binding (% of control) [13] 105% | inhibition [15] -12% | differentiation response [16] 42.2%

Cc1ccc2nc(NC3=NC(CC(=O)O)C(=O)N3)nc(C)c2c1 (stereo not given)
inactive: percent of DMSO control GFP [1] 105% | GFP response vs DMSO [2] 100% | percent response of DMSO control [3] 106% | GFP response vs DMSO [4] 93.3% | GFP response, % of DMSO [5] 106% | vesicle binding response [6] 214% | inhibition [7] 0.58% | superoxide response (% of plate) [8] 96.2% | aptamer binding inhibition [9] 2% | response [10] -2.27% | inhibition [11] 8.29% | response [12] 2.1% | binding (% of control) [13] 96.1% | efflux inhibition (fraction of control) [14] 0.36 | inhibition [15] 6% | differentiation response [16] 9.04%
65.9%: double positive events [6]

CC[C@]1(O)CC2CN(CCc3c([nH]c4ccccc34)[C@@](C(=O)OC)(c3cc4c(cc3OC)N(C=O)[C@H]3[C@@](O)(C(=O)OC)[C@H](OC(C)=O)[C@]5(CC)C=CCN6CC[C@]43[C@@H]65)C2)C1 (stereo not given in full)
61.8%: double positive events [6]
active: inhibition [15] 112%
inactive: percent of DMSO control GFP [1] 103% | GFP response vs DMSO [2] 98.5% | percent response of DMSO control [3] 101% | GFP response vs DMSO [4] 94% | GFP response, % of DMSO [5] 98.5% | vesicle binding response [6] 204% | inhibition [7] 48.7% | superoxide response (% of plate) [8] 93% | aptamer binding inhibition [9] 3% | response [10] 23.4% | inhibition [11] -4.62% | response [12] 6.03% | binding (% of control) [13] 97.2% | efflux inhibition (fraction of control) [14] 0.12 | differentiation response [16] 4%

CCSC(=O)CCCCCCCCCCCO
59.6%: double positive events [6]
inactive: percent of DMSO control GFP [1] 101% | GFP response vs DMSO [2] 103% | percent response of DMSO control [3] 96.4% | GFP response vs DMSO [4] 127% | GFP response, % of DMSO [5] 106% | vesicle binding response [6] 348% | inhibition [7] 20.2% | superoxide response (% of plate) [8] 78.1% | aptamer binding inhibition [9] 0% | response [10] -27.7% | inhibition [11] 41.3% | response [12] 2.69% | binding (% of control) [13] 103% | efflux inhibition (fraction of control) [14] 0.17 | inhibition [15] -2% | differentiation response [16] -13.9%

COc1ccc2c(c1OC)C(=O)OC2C1c2c(cc3c(c2OC)OCO3)CCN1C (stereo not given)
inactive: percent of DMSO control GFP [1] 97.8% | GFP response vs DMSO [2] 100% | percent response of DMSO control [3] 104% | GFP response vs DMSO [4] 91.4% | GFP response, % of DMSO [5] 95.7% | vesicle binding response [6] 230% | inhibition [7] 11% | superoxide response (% of plate) [8] 92.5% | aptamer binding inhibition [9] 5% | response [10] -9.24% | inhibition [11] -5.89% | response [12] -1.48% | binding (% of control) [13] 96.4% | efflux inhibition (fraction of control) [14] -0.29 | inhibition [15] -1% | differentiation response [16] -2.69%
60.2%: double positive events [6]

OCC(O)CN1CCN(c2ccccc2)CC1 (stereo not given)
59.4%: double positive events [6]
inactive: percent of DMSO control GFP [1] 99.3% | GFP response vs DMSO [2] 103% | percent response of DMSO control [3] 90.5% | GFP response vs DMSO [4] 103% | GFP response, % of DMSO [5] 102% | vesicle binding response [6] 145% | inhibition [7] 9.1% | superoxide response (% of plate) [8] 99.2% | aptamer binding inhibition [9] 7% | response [10] -29.2% | inhibition [11] -3.7% | response [12] -24.2% | binding (% of control) [13] 96.2% | efflux inhibition (fraction of control) [14] -0.04 | inhibition [15] 9% | differentiation response [16] 11.8%

COc1ccc(C(=O)O)cc1F
65.5%: double positive events [6]
inactive: percent of DMSO control GFP [1] 104% | GFP response vs DMSO [2] 107% | percent response of DMSO control [3] 107% | GFP response vs DMSO [4] 94.8% | GFP response, % of DMSO [5] 103% | vesicle binding response [6] 151% | inhibition [7] -1.09% | superoxide response (% of plate) [8] 105% | aptamer binding inhibition [9] 3% | response [10] 3.73% | inhibition [11] 15.5% | response [12] -13.5% | binding (% of control) [13] 102% | efflux inhibition (fraction of control) [14] -0.09 | inhibition [15] -3% | differentiation response [16] -8.96%
